PLK1 PBD inh: qHTS for Inhibitors of PLK1-PDB (polo-like kinase 1 - polo-box domain): Primary Screen; Plk1 PBD binding of FITC phosphopeptide, fluorescence polarization; Potency, µM, hits mostly inhibitors; 360,000 compounds, 2.8% hits; Serine/threonine-protein kinase PLK1 (Homo sapiens), P53350; note: series mostly up to about 57 µM; nearly all actives have a fitted effect of over 65% in size
Target sequence (P53350 whole entry, looked up, the tested form may be a part): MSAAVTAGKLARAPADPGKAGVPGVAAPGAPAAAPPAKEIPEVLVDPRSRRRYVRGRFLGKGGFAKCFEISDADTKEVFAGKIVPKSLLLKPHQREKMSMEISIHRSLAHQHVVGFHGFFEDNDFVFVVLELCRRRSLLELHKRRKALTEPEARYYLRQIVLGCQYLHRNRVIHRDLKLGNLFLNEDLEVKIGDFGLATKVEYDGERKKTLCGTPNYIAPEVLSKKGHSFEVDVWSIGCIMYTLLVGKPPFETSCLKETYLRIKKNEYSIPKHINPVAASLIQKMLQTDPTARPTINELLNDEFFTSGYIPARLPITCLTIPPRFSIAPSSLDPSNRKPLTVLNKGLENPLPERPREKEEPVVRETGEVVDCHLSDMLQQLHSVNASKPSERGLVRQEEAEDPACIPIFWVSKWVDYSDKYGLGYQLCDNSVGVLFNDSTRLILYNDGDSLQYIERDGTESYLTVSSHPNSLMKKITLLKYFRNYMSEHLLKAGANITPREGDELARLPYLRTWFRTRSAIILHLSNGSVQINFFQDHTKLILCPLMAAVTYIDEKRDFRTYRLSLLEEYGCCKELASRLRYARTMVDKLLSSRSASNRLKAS
DT40 TDP1 no CPT: qHTS for Inhibitors of human tyrosyl-DNA phosphodiesterase 1 (TDP1): qHTS in cells in absence of CPT. DT40 Tdp1-/- hTDP1 cells, no CPT, ATP luminescence, 48 h. Potency, µM (top dose mostly 46.2 µM), usual class: inhibitors. 420,000 compounds, 15% hits. AID 686978, 2013; note: nearly all actives have a fitted effect of over 55% in size
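Readout: luminescence from CellTiter-Glo after 30 min in the dark at RT. Cells: DT40 Tdp1-/- with stable hTDP1, 400/well. Exposure: compounds alone, ≥48 hr, 37 °C.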
DT40 TDP1 CPT: qHTS for Inhibitors of human tyrosyl-DNA phosphodiesterase 1 (TDP1): qHTS in cells in presence of CPT; chicken DT40 Tdp1-/-;hTDP1 cells + 20 nM CPT, ATP luminescence, 48 h; Potency, µM (top dose mostly 46.2 µM), most hits filed as inhibitors; 420,000 compounds, 12% hits; AID 686979, 2013; note: nearly all actives have a fitted effect of over 55% in size
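Chicken DT40 Tdp1-/- cells stably complemented with human TDP1 were seeded at 400 cells/well in medium containing 20 nM camptothecin, exposed to pin-transferred compounds, and grown at 37 °C for at least 48 hr. Viability was read as ATP luminescence.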
VDR inhibitor: Inhibitors of the vitamin D receptor (VDR): qHTS; Vitamin D3 receptor (Homo sapiens), P11473; VDR-SRC2-3 peptide fluorescence polarization, 2 h; Potency, µM, usual class: inhibitors; 400,000 compounds, 0.93% hits; AID 504847, 2011
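Reagent solutions, kept cold and dark, are dispensed first; compounds are then pinned in at 23 nl, plates briefly spun, and incubated 2 h at ambient temperature. Inhibition of VDR–SRC2-3 peptide binding is read by fluorescence polarization.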
TDP1 inh: qHTS Assay for Inhibitors of Tyrosyl-DNA Phosphodiesterase (TDP1) | Tyrosyl-DNA phosphodiesterase 1 (Homo sapiens), Q9NUW8 | recombinant TDP1, AlphaScreen DNA substrate cleavage | Potency, µM (titrated, usually from 130 µM), usual class: inhibitors | 350,000 compounds, 0.28% hits; note: nearly all actives have a fitted effect of over 40% in size
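Here, a 5' biotin and 3' phosphotyrosine-FITC DNA oligonucleotide reports Tdp1 activity: intact substrate bridges AlphaScreen beads, while cleavage leaves a 3' phosphate and drops signal. All incubations at room temperature.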
GCN5L2 inh: qHTS Assay for Inhibitors of GCN5L2; GCN5L2 HAT assay, ThioGlo1 CoA-SH fluorescence; 390,000 compounds, 0.21% hits; Histone acetyltransferase KAT2A (Homo sapiens), Q92830; Potency, µM (highest dose often 58.9 µM), most hits filed as inhibitors
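Compounds, pin-transferred from DMSO stocks, meet 20nM GCN5L2 for 15 min before the reaction begins with H3(1-25) peptide (75uM) and acetyl-CoA (70uM). Thiol-reactive ThioGlo1 reports CoA release over 20 min at room temperature.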
A number is an active result; i = inactive; ? = inconclusive; nt = no result shown; [ ] = remark or other dose. Most compounds without a hit are left out; they make up all but 18% or so of the library. Calls come from the whole dose curve; as a rule, active = well fitted curve in the direction sought with a large enough effect; inconclusive = small, poorly fitted or top-dose-only effect, or another doubt; inactive = no such curve, though single readings can be large; an effect the other way counts as inactive or inconclusive.

SMILES | PLK1 PBD inh | DT40 TDP1 no CPT | DT40 TDP1 CPT | VDR inhibitor | TDP1 inh | GCN5L2 inh
COc1ccccc1CN1C(=O)C(C)ON=C1c1ccccc1F (stereo not given) | i | ? | i | nt | nt | nt
Oc1ccc(/C=N/Nc2ncc(Br)cn2)c(O)c1 | i | 7.3µM | 7.3µM | i | i | i
O=S(=O)(c1ccc(F)cc1)N1CCC(n2c(C(F)(F)F)nc3cccnc32)CC1 | nt | i | 11.6µM | i | i | i
Cc1ccc(C2C(C=Nc3c(C)n(C)n(-c4ccccc4)c3=O)=C(c3ccccc3)Oc3ccccc32)cc1 (stereo not given) | 21µM | ? | ? | i | i | i
O=C1c2ccccc2C(=O)N1CCc1ccccn1 | i | i | ? | i | i | i
Cc1c(NC(=S)NC(=O)c2cccc(Br)c2)c(=O)n(-c2ccccc2)n1C | i | i | i | i | nt | i
Cc1ccc(S(=O)(=O)N2CCCC(C(=O)Nc3ccc(C(=O)O)cc3)C2)cc1Cl (stereo not given) | i | i | i | i | i | i
COC(=O)c1ccc(NC(=O)c2cccc(Cl)c2)o1 | i | ? | i | i | i | i
CN1CCN(c2nc3ccccc3nc2C(C#N)C(=O)OC2CCCCC2)CC1 (stereo not given) | i | ? | 29µM | i | i | i
COc1ccc(N(CC(=O)N2CCN(c3ccccc3)CC2)S(=O)(=O)c2c(C)nn(C)c2C)cc1 | nt | ? | i | i | i | i
COCc1ccc(CN2CCC(n3nccc3NC(=O)CCOc3ccccc3)CC2)o1 | i | i | i | i | i | i
COc1cccc(Cn2cnc(-c3ccccc3OC)c2-c2cccnc2)c1 | i | ? | ? | nt | nt | nt
CCCCCCNc1c(C(=O)OCC)c(=O)[nH]c2ccccc12 | i | ? | 16µM | i | i | i
COc1ccccc1C(NC(=O)C1CCN(CCOc2ccc3ccccc3c2)CC1)c1ccccn1 (stereo not given) | i | 15µM | 15µM | nt | nt | nt
O=c1[nH]c(=S)[nH]c2sc3c(c12)CCCCCC3 | ? | i | i | ? | nt | i
O=c1[nH]cnc2c1sc(=S)n2-c1ccccc1 | 7.5µM | ? | ? | ? | i | i
CCn1cc(S(=O)(=O)NCCc2ccc(OC)c(OC)c2)cn1 | i | i | i | i | i | i
CCOc1nc(Nc2ccc(OC)cc2OC)nc(OCC)n1 | i | 16.4µM | i | i | i | i
O=C(Nc1ccc(OC(=O)c2ccccc2)c(-c2nc3ccccc3s2)c1)c1ccccc1 | i | ? | 18.4µM | i | i | i
CCCS(=O)(=O)c1c(S(=O)(=O)CCC)c2cc(CC)ccn2c1C(=O)c1ccc(Cl)cc1 | nt | i | 15µM | i | nt | i
CCOc1ccc2[nH]c(=O)c(CN(Cc3ccco3)C(=O)c3cccc(F)c3)cc2c1 | i | 23µM | ? | i | i | i
COc1ccccc1Cc1nc2ccccc2nc1SCC(=O)NCc1ccccc1Cl | nt | ? | ? | i | i | i
CCN(c1ccc(Cl)cc1)S(=O)(=O)c1nnc(NC(=O)c2ccccc2C)s1 | nt | 15µM | 16µM | i | i | i
Cc1oc(-c2ccccc2NC(=O)C2CCC2)nc1CNC(=O)c1cccc(C(F)(F)F)c1 | nt | i | i[9.04 µM] | nt | nt | nt
CC1CCc2c(C(=O)Nc3nccs3)csc2C1 (stereo not given) | i | ? | ? | i | i | i
SMILES | PLK1 PBD inh | DT40 TDP1 no CPT | DT40 TDP1 CPT | VDR inhibitor | TDP1 inh | GCN5L2 inh
COc1ccc(Cl)cc1NC(=O)CN(C)C(=O)Cc1ccc(-c2ccccc2)cc1 | i | i | i | i | i | i
Cc1ccc(OCCN2CCN(C(=O)CCC(=O)Nc3nnc(C(C)C)s3)CC2)cc1 | i | 23µM | ? | i | i | i
COc1ccc(-c2c(-c3ccsc3)oc3ccc(N4CCOCC4)cc23)cc1 | i | 16µM | ? | i | nt | nt
COc1cc(Cl)c(C)cc1NC(=O)c1cnc2c(-c3cccc(C)c3)c(C)nn2c1C | nt | ? | ? | i | i | i
Cc1nc(/C=C/c2ccccc2)[nH]c(=O)c1-c1ccccc1 | i | ? | 10µM | i | i | i
Cc1ccc(C(=O)N(Cc2ccco2)Cc2sccc2C)cc1 | nt | 23µM | 21µM | i | i | i
CCN(CC)S(=O)(=O)c1ccc(C)c(NC(=O)/C=C/c2cccs2)c1 | i | 13µM | 20.6µM | i | i | i
CCN(Cc1ccccc1)C(=O)Cn1c(=O)n(-c2cccc(C)c2)c(=O)c2c1c1cc(C)ccc1n2C | nt | ? | ? | i | i | i
CCCCOCCCNC(=O)C[C@@H]1C[C@@]2(C(=O)OCC)CCCC=C2N(CCc2ccc(OC)c(OC)c2)C1=O | i | ? | 21µM | nt | nt | nt
COc1cccc(C(=O)N2CCC[C@@H]2C(=O)N2CCC[C@@H]2C(=O)NCc2ccccc2Cl)c1 | i | i | i | nt | nt | nt
CC1CC(C)(C)CC2(C1)NC(=O)N(CC(=O)Nc1cc([N+](=O)[O-])ccc1F)C2=O (stereo not given) | i | 10µM | 15µM | i | i | i
O=C(Nc1ncn[nH]1)c1cccc(S(=O)(=O)N2CCOCC2)c1 | i | i | i | i | i | i
CSc1nc2ccccc2c(=O)n1C1CCOC(C)(C)C1 (stereo not given) | i | i | i | i | i | i
CCCCOc1ccc(N(CC(=O)NC2CCCCC2)C(=O)c2snc(C(N)=O)c2N)cc1 | 34µM | 16µM | ? | ? | i | i
CC(C)CN1CCc2nc(Nc3ccc(F)cc3F)ncc2C1 | nt | ? | i | i | i | i
CC(=NNC(=S)N1CCN(c2ccccn2)CC1)c1nccs1 | i | 0.016µM | 0.015µM | i | nt | nt
CN(NC(=O)c1ccc(Cl)cc1)c1nc(-c2ccccc2)nnc1C(F)(F)F | i | 14.6µM | 20.6µM | i | i | i
O=C(Nc1ccccc1)c1c(F)cccc1F | i | i | i | i | i | i
Cc1ccc(NC(=O)c2c(C)oc3ccc(O)c(CN4CCOCC4)c23)c(C)c1 | nt | i | i | i | i | i
O=C1/C(=C/c2ccco2)SC(=S)N1CCC(=O)N1CCCCC1CCO (stereo not given) | ? | 20.6µM | i | i | i | i
O=[N+]([O-])c1cccc(/C=N/NC2=NCCCCC2)c1 | i | i | ? | i | i | i
CNC(=O)c1nnsc1S(=O)(=O)c1ccc(Cl)cc1 | 12µM | 1.5µM | 0.73µM | 10µM | i | ?

Compound activity from PubChem BioAssay.
